# PubChem BioAssay AID449762 (Southern Research Specialized Biocontainment Screening …, 2010)
# Screen size: about 330,000 compounds; about 1,900 (0.58%) were called active. Roughly 4% stayed inconclusive and do not appear here. These entries were drawn from the full list. Entries with a potency or affinity are not part of this list. A number with no mark means an inactive call. No stated cut-off is given here; in the data, inconclusive means inhibition above about 70% without an active follow-up result; inactive means below that.
# Assay: M. tuberculosis growth inhibition, HTS (AID 449762);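 further: bacterial growth assessed after seven days of incubation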
# Conditions: M. tuberculosis H37Rv growth inhibition, 7H9 media; at 25 µM; stronger effect = higher value
row,SMILES,inhibition [%]
1,Cc1ccc(S(=O)(=O)NNC(=O)Nc2ccc(Cl)cc2)cc1,0.2
2,COc1cc(SC)ccc1C(=O)NCCOc1ccc(Cl)cc1,64.9
3,O=C(Nc1ccc(N2CCN(C(=O)c3ccco3)CC2)cc1)c1ccccc1,2.03
4,O=C(Nc1ccc(N2CCN(C(=O)c3ccco3)CC2)cc1)c1ccco1,-1.95
5,NC(=O)CC(NC(=O)Cc1ccc(Br)cc1)c1ccc(NCc2ccccn2)c([N+](=O)[O-])c1 (stereo not given),3.35
6,O=C(CN1C(=O)S/C(=C/c2cc(Br)cs2)C1=O)N1CCOCC1,5.49
7,COCCNC(=O)c1ccccc1NC(=O)CCSc1ccccc1,-2.26
8,CCC1CCCCN1Cc1nc2c(c(=O)n(C)c(=O)n2C)n1CCC(C)C (stereo not given),-0.27
9,COc1ccc(-c2c(-c3cccc(C)c3)oc3ccc(-c4ccc5c(c4)OCO5)cc23)cn1,-1.67
10,Cc1cccc(-c2oc3ccccc3c2-c2ccc3c(c2)OCO3)c1,52.4
11,Cc1c(Cl)c([N+](=O)[O-])nn1CCCC(=O)Nc1ccc(Cl)cc1Cl,5.86
12,CC1=NOC(=O)/C1=C\c1ccc(-c2ccc(Br)cc2C(=O)O)o1,-4.04
13,CC1=NOC(=O)/C1=C\c1ccc(-c2cccc(Cl)c2)o1,60.5
14,Cc1c(NC(=S)Nc2cccc(Cl)c2)c(=O)n(-c2ccccc2)n1C,7
15,Cc1cccc(NC(=O)CN2CCN(C(=O)COc3cccc(Br)c3)CC2)c1C,1.13
16,CCOC(=O)c1sc(NCCNc2nc(C)c(C(=O)OCC)s2)nc1C,-6.54
17,CCOC(=O)CSc1nnc(N)s1,-0.59
18,CCOC(=O)c1sc(SCC(=O)Nc2ccc(N(C)C)cc2)nc1N,1.23
19,COc1ccc(NC(=O)CSc2nc(N)c(C(=O)Nc3ccc(N(C)C)cc3)s2)cc1,15.8
20,COc1cccc(CN(C)CC(=O)Nc2c(C)cccc2C(C)C)c1,1.22
21,O=C(c1csc2ccccc12)N1CCN(c2ccc(Cl)c(Cl)c2)CC1,2.65
22,N[C@@H](Cc1cc(I)c(O)c(I)c1)C(=O)O,-4.28
23,N[C@@H](Cc1ccc(N(CCCl)CCCl)cc1)C(=O)O,-2.59
24,NC(CS(=O)O)C(=O)O (stereo not given),5.82

row,SMILES,inhibition [%]
1,N[C@@H](Cc1cc(Br)c(O)c(Br)c1)C(=O)O,1.75
2,Cc1ccc(C(=O)NCC(=O)OCC(=O)c2ccc(Cl)s2)cc1,13.4
3,O=C(NC1CCSc2ccccc21)c1cc(S(=O)(=O)N2CCOCC2)ccc1F (stereo not given),-1.41
4,O=C(NC1CC1)c1cc(=O)c2ccccc2o1,-13.4
5,COc1cc2c(cc1Cl)C(=O)C(F)(c1ccccc1)C(=O)N2 (stereo not given),-6.77
6,COc1ccc(OC)c(NC(=O)c2ccc(CSc3nnc(C)s3)cc2)c1,49.4
7,Cc1nnc(SCc2ccc(C(=O)Nc3cc(Cl)ccc3C)cc2)s1,-1.77
8,CCOc1ccc(NC(=O)CSc2nnc(COc3c(C)cccc3C)o2)cc1,-12.7
9,COc1cc(NC(=O)Cc2ccccc2)c(C(=O)O)cc1OC,5.42
10,COc1ccc(-n2nnnc2CNC(=O)C(=O)c2c[nH]c3ccccc23)cc1,1.52
11,COc1ccc(-c2c(-c3ccccc3OC)sc3ccccc23)cc1OC,11.5
12,CCOC(=O)Cc1cn(C(=O)OC(C)(C)C)c2ccccc12,-4.41
13,CC(=O)c1ccc(NC(=O)CNCc2cccs2)cc1,-3.9
14,Cc1ccc(NC(=O)CNCc2cccs2)c(Br)c1,1
15,CSCCC(NC(=O)c1ccco1)C(=O)NC1CCC(C)CC1 (stereo not given),-5.12
16,O=S(=O)(c1ccc2c(c1)OCCO2)C1CCC(S(=O)(=O)c2c(F)cccc2F)CC1 (stereo not given),-1.16
17,CC[n+]1c(/C=C/N(C)c2ccccc2)oc2ccc(Cl)cc21,-7.91
18,CC[n+]1c(/C=C/N(C)c2ccccc2)oc2ccc(F)cc21,-7.16
19,COC(=O)c1ccc(NC(=O)CSc2nnc(C)n2CC2CCCO2)cc1 (stereo not given),-1.12
20,CC(OC(=O)c1cccc(NS(C)(=O)=O)c1)C(=O)Nc1ccc2c(c1)OCO2 (stereo not given),-1.53
21,Cc1ccc(/C=N/NC(=O)CSc2nc3ccccc3c(=O)n2-c2ccccc2C)s1,6.56
22,Cc1ccc(-n2c(SCC(=O)N/N=C/c3c(C)nn(-c4ccccc4)c3C)nc3ccccc3c2=O)cc1,12
23,Cc1cc(C(=O)N/N=C/c2c(C)nn(-c3ccccc3)c2C)n[nH]1,-1.35
24,Cc1nn(-c2ccccc2)c(C)c1/C=N/NC(=O)c1cc(O)cc(O)c1,0.86

row,SMILES,inhibition [%]
1,CCCCNC(=O)CSc1nnc(Cc2ccc(Cl)c(Cl)c2)c(=O)[nH]1,4.24
2,O=c1ccc(=O)n2n1CC(O)C2,1.79
3,Cc1cc(Cl)c(S(=O)(=O)Nc2ccc(S(=O)(=O)N3CCOCC3)cc2)cc1OCC(N)=O,5.99
4,CC(C)Cn1c(N)c(C(=O)COC(=O)Cc2cccc(C(F)(F)F)c2)c(=O)n(C)c1=O,3
5,CCOC(=O)N/N=C(C)/C=C/c1ccccc1,-3.41
6,Cc1ccc(OCC(=O)NCc2cccnc2)cc1,-0.13
7,CC1CCN(C(=O)c2ccc(CSc3nc4ccncc4n3Cc3ccc(F)cc3)cc2)CC1,-5.51
8,CCCOc1ccc(CC(=O)NCC2(c3ccccc3)CCOCC2)cc1OC,5.05
9,Cc1ccc(N(CC(=O)NC2CCCC2)C(=O)CCC(=O)Nc2nccs2)cc1C,-7.45
10,O=C(CN1CCC(n2nnc3ccccc32)CC1)NCc1cccs1,-0.03
11,C=CCNC(=O)CN1CCC(n2nnc3cc(C(F)(F)F)ccc32)CC1,-4.99
12,O=C(CN1C(=O)/C(=C/c2ccccc2)SC1=S)NC1C=CS(=O)(=O)C1 (stereo not given),2.53
13,COc1cccc(C2C3=C(N=c4s/c(=C\c5ccc(O)cc5)c(=O)n42)c2ccccc2CC3)c1OC (stereo not given),65.1
14,COc1cccc(C2C3=C(N=c4s/c(=C\c5ccccc5O)c(=O)n42)c2ccccc2CC3)c1OC (stereo not given),4.34
15,COc1ccccc1NC(=O)c1ccccc1C(=O)N(C)Cc1ccccc1,-2.3
16,Cc1cc(C)nc(SCC(=O)O)n1,0.26
17,O=C(c1ccc2nc[nH]c2c1)N1CCc2ccccc2C1,-3.52
18,Cc1ccc(NC(=O)CN(C)C(=O)Cn2ncc(Cl)c(Cl)c2=O)cc1,28.7
19,CCC(=O)Nc1ccc(C(=O)Cn2ncc(Cl)c(Cl)c2=O)cc1,-3.99
20,COc1ccc(CCC(=O)NCCCNC(=O)CCc2ccc(OC)cc2)cc1,8.41
21,CCCCc1cc(=O)oc2cc(C)cc(OC(C)C(=O)NC(Cc3c[nH]c4ccc(O)cc34)C(=O)O)c12 (stereo not given),-11.4
22,O=C(COC(=O)c1ccccc1Br)Nc1ccc(F)cc1,45.4
23,O=C(Nc1ccc(F)cc1)c1cccc(NC(=O)C2C3CC4OC(=O)C2C4C3)c1 (stereo not given),-6.31
24,O=C1CC(/C=C/c2ccncc2)=Nc2ccccc2N1,-0.65

row,SMILES,inhibition [%]
1,O=C1CC(/C=C/c2ccccc2)=Nc2ccccc2N1,-1.18
2,CCCCNS(=O)(=O)c1ccc(NC(=O)Cc2ccc(OC)cc2)cc1,-0.2
3,O=C(NCCCN1CCOCC1)c1cc(S(=O)(=O)N2CCOCC2)ccc1Cl,-0.79
4,Cc1ccc(-n2c(C)c3c(C)nnc(C)c3c2C)cc1C,39.9
5,Cc1cc(-n2c(C)c3c(C)nnc(C)c3c2C)ccc1N,-1.53
6,COc1cc(NS(C)(=O)=O)c(OC)cc1NC(=O)c1ccccc1,-13.2
7,N#Cc1cccc2c1-c1ccccc1/C2=N/NC(N)=S,11.6
8,NC(=O)N/N=C1\c2ccccc2-c2c(C(N)=O)cccc21,-8.45
9,COc1cccc(C(=O)NCC2CCCN2S(=O)(=O)c2cccs2)c1 (stereo not given),-3.52
10,CNC(=S)n1cnc(N)n1,-9.24
11,CCOC(=O)CNC(=S)n1ncnc1N,-5.34
12,CCc1nc2nc(C)c(NS(=O)(=O)c3ccc(Br)s3)c(=O)n2[nH]1,-4.89
13,CCC1CCCCN1C(=O)c1ccc2c(c1)C(=O)N(c1ccc(C)cc1)C2=O (stereo not given),7.37
14,CNC(=S)NC1CC2CCC(C1)N2Cc1ccccc1 (stereo not given),-6.1
15,CNC(=S)NC1CC2CCCC(C1)N2Cc1ccc(C)cc1 (stereo not given),-9.32
16,CCc1ccc(NC(=S)NC2CC3CCCC(C2)N3Cc2ccccc2)cc1 (stereo not given),9.67
17,CCNC(=S)NC1CC2CCCC(C1)N2Cc1ccc(C)cc1 (stereo not given),-6.09
18,C/C(N)=C(/C#N)C(=O)COC(=O)CCSc1ccccc1Cl,-0.73
19,O=C(Nc1ccc(Br)cc1Br)c1cccc2c1C(=O)N(C1CCCCC1)C2,10.8
20,CC(C)C[C@H](NC(=O)CCCn1nnc2ccccc2c1=O)C(=O)O,7.06
21,Cc1cc(C)c2c(CC(=O)NNC(=O)c3ccccc3)coc2c1,-11.5
22,COc1ccc(N=Nc2ccc3ccccc3c2)c(O)c1,53.5
23,COc1cc(N=Nc2ccccc2C(=O)O)ccc1O,5.29
